Experimental findings from PubChem BioAssay (NCI) are described below.

Structures are written as SMILES. About 79,000 compounds went through this panel and 15% of them were active in at least one assay; those are over-represented in the sample as a whole. Unmarked numbers belong to inactive results. Active and inactive are the calls of the source. Cut-off read from the data, not from the text of the source: active = growth inhibition above about 70%; inactive = the rest.

The nature of assay [1]: NCI Yeast Anticancer Drug Screen. Data for the rad50 strain (AID 155).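 Note: 0% = growth of vehicle-only cultures of the same strain.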 The conditions noted are these: S. cerevisiae rad50 strain growth inhibition; at 50.0 µM; hits give high values. The procedure, abridged: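 Yeast carrying a defined DNA repair defect were exposed to test compounds, and growth was compared with vehicle-treated controls to give percent inhibition.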
Assay [2] in a line: NCI Yeast Anticancer Drug Screen. Data for the mec2-1 strain (AID 157). The conditions noted are these: S. cerevisiae mec2-1 strain, at 50.0 µM, hits give high values. The procedure, abridged:
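Test agents were screened against the mec2-1 yeast strain, with defined DNA repair or cell cycle alteration. Growth was scored as inhibition against vehicle-only controls.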

A short description of assay [3]: NCI Yeast Anticancer Drug Screen. Data for the sgs1 mgt1 strain (AID 161).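 Note: 0% = growth of cultures given vehicle only.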 The conditions noted are these: S. cerevisiae sgs1 mgt1 strain, at 50.0 µM, hits give high values. The method, boiled down:
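Read-out: growth inhibition vs vehicle controls. Cells: mutant yeast strain deficient in DNA damage repair.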

The nature of assay [4]: NCI Yeast Anticancer Drug Screen. Data for the cln2 rad14 strain (AID 165).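 Note: 0% = growth equal to vehicle treated cultures.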 The conditions noted are these: S. cerevisiae cln2 rad14 strain, at 50.0 µM, hits give high values. The procedure, abridged:
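Growth of compound-exposed yeast (cln2 rad14 genotype) measured and expressed as inhibition relative to vehicle.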

Assay [5] can be described thus: NCI Yeast Anticancer Drug Screen. Data for the bub3 strain (AID 167). The conditions noted are these: S. cerevisiae bub3 mutant strain, at 50.0 µM, hits give high values. The method, boiled down: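 Compounds were applied to a genetically altered yeast strain carrying a cell-cycle control defect. Growth inhibition was scored against vehicle-treated controls.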
The nature of assay [6]: NCI Yeast Anticancer Drug Screen. Data for the mlh1 rad18 strain (AID 175). The conditions noted are these: S. cerevisiae mlh1 rad18 strain growth inhibition; at 50.0 µM; hits give high values. The method, boiled down: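 In this whole-cell yeast screen, a strain with altered DNA damage repair is challenged with compound, and its growth is measured against matched vehicle-treated controls.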

On to `C#CCOc1c(C(=O)OCC)c(=O)n(C)c2ccccc12`, for which the growth inhibition was -10% in assay [1]; -17.1% in assay [2]; 12.8% in assay [3]; 9.4% in assay [4]; 3.55% in assay [5]; 1.7% in assay [6].
Consider `CC1=CC(c2ccccc2)(c2ccccc2)c2ccccc21`, for which the growth inhibition in assay [1] is 0.1%; in assay [2] it was 3%; in assay [3], 5%; in assay [4] it was -19.1%; in assay [5] it was 1.7%; in assay [6] it was -17.4%.
On to `CN1CCC2c3c([nH]c4ccccc34)C(C)(C)OC2C1` (stereo unspecified), for which the growth inhibition is -11.9% in assay [1]; -35.9% in assay [2]; -33.6% in assay [3]; 9.2% in assay [4]; -24.6% in assay [5]; 6.65% in assay [6].
For `Cc1cc2n(n1)C(=O)CC(=O)C2`, the growth inhibition in assay [1] is 8.4%; in assay [2] it was 1%; in assay [3] it was 2.25%; in assay [4], -24.4%; in assay [5] it was -1.2%; in assay [6] it was -3.7%.
On to `O=C(O)c1c(Br)c(Br)c(Br)c(Br)c1C(=O)Nc1cc([N+](=O)[O-])ccc1O`, for which the growth inhibition was 14.2% in assay [1]; -8.45% in assay [2]; 8.9% in assay [3]; 7.9% in assay [4]; 4.05% in assay [5]; 3.85% in assay [6].
For the compound `O=S(=O)(Nc1cc(Cl)c(NS(=O)(=O)c2ccccc2)c(S(=O)(=O)c2ccccc2)c1Cl)c1ccccc1`, the growth inhibition in assay [1] was 58.2%; in assay [2], 62.4%; in assay [3], 73.5% (active); in assay [4] it was 71.8% (active); in assay [5] it was 65.3%; in assay [6], 65%.
In the case of `c1cncc(C2c3[nH]c4ccccc4c3CCN2CCN2CCCCC2)c1` (stereo unspecified), the growth inhibition in assay [1] was -32.8%; in assay [2], -46.5%; in assay [3], -9.4%; in assay [4], -4.35%; in assay [5], -37.5%; in assay [6], -34.4%.
Consider `O=CC12c3ccccc3C(c3ccccc31)C1C(=O)NC(=O)C12` (stereo unspecified), for which the growth inhibition in assay [1] was 1.65%; in assay [2], -1.05%; in assay [3] it was 7.6%; in assay [4], 31.1%; in assay [5] it was -18.3%; in assay [6], 6.65%.
`Cc1ccc(NS(=O)(=O)c2ccc(F)cc2)cc1Cl`: the growth inhibition in assay [1] was 99.7% (active); in assay [2], 99.3% (active); in assay [3] it was 99.7% (active); in assay [4], 99.3% (active); in assay [5], 99.6% (active); in assay [6], 99.8% (active).
In the case of `Cc1nc(=O)n2c(c1C(=O)Nc1ccc(Cl)cc1)NCC2`, the growth inhibition in assay [1] was 3.75%; in assay [2], -3.35%; in assay [3] it was 0.1%; in assay [4], -37.9%; in assay [5], 2.35%; in assay [6], 14.8%.
As for `CCOC(=O)C(CC1OCCO1)C1=NC(C)(C)CC(C)O1` (stereo unspecified), the growth inhibition is -18.4% in assay [1]; 1.2% in assay [2]; -11.4% in assay [3]; -0.05% in assay [4]; -7% in assay [5]; 3.85% in assay [6].
On to `Cc1c(CCNC(=O)C(F)(F)F)ccc2c1[nH]c1ccccc12`, for which the growth inhibition in assay [1] was -3.3%; in assay [2], 3.05%; in assay [3] it was 11.8%; in assay [4] it was -41.4%; in assay [5], -2.4%; in assay [6], -5.95%.
As for `CC1(Cn2ccc(=O)[nH]c2=O)CC(C2(C)OCCO2)C(=O)O1` (stereo unspecified), the growth inhibition in assay [1] was -16.6%; in assay [2], -22.3%; in assay [3], -33.1%; in assay [4], -30.7%; in assay [5], -19%; in assay [6], -14.4%.
On to `C=CCCCCCCCCC(=O)NCc1nc2ccccc2[nH]1`, for which the growth inhibition is 20.6% in assay [1]; 21.6% in assay [2]; 25.9% in assay [3]; 1.15% in assay [4]; 5.9% in assay [5]; 69.1% in assay [6].
For `Cc1cc2c(SCc3ccccc3Cl)nc(N)nc2nc1C`, the growth inhibition in assay [1] is 15.7%; in assay [2] it was 12.3%; in assay [3], 5.65%; in assay [4] it was -35%; in assay [5] it was -12.6%; in assay [6], 31.6%.
For the compound `CCc1cccc(C(C)C)c1NC(=O)C(=O)C(Cc1nc2ccccc2[nH]c1=O)C(=O)OC` (stereo unspecified), the growth inhibition is 37.8% in assay [1]; 8.6% in assay [2]; 3.85% in assay [3]; -57.9% in assay [4]; 2.4% in assay [5]; 15.4% in assay [6].
In the case of `O=C1C(Cl)=C(N(C(=O)c2ccccc2)C(=O)c2ccccc2)C(=O)c2ccccc21`, the growth inhibition is 6.6% in assay [1]; -3.7% in assay [2]; 83.2% (active) in assay [3]; 74% (active) in assay [4]; 86% (active) in assay [5]; -51.6% in assay [6].
As to `O=C(Nc1cc(Cl)c(Cl)cc1Cl)N1CCOCC1`, the growth inhibition was 0.15% in assay [1]; -30.7% in assay [2]; -11.2% in assay [3]; 5.25% in assay [4]; -6.1% in assay [5]; -5.15% in assay [6].
As to `CC(=O)C1(O)CCC2C3CCC4CC(=O)CCC4(C)C3C(=O)CC21C` (stereo unspecified), the growth inhibition in assay [1] is 4.4%; in assay [2], -24.8%; in assay [3], 2.25%; in assay [4], 27.9%; in assay [5], 13.6%; in assay [6] it was -10.6%.
With `C=C1CC/C=C(\C)CCC2C1CC2(C)C` (stereo unspecified), the growth inhibition in assay [1] was -5.1%; in assay [2], -17.1%; in assay [3] it was 1.9%; in assay [4], 12.2%; in assay [5] it was 21.1%; in assay [6] it was 10.9%.
Take `Cc1c(C#N)c(N)[nH]c(=S)c1C#N`: the growth inhibition was 5.5% in assay [1]; 20.2% in assay [2]; 4.95% in assay [3]; 1.25% in assay [4]; 0.45% in assay [5]; 11.3% in assay [6].
